From PubChem BioAssay (NCATS)
Records with an inconclusive call do not appear. Active and inactive are the calls of the source. Unless noted, the call rests on the fitted dose curve; in most records, active means well fitted curve in the direction sought with a large enough effect; inconclusive means small, poorly fitted or top-dose-only effect, or another doubt; inactive means no such curve, though single readings can be large; an effect the other way counts as inactive or inconclusive.

How the values were obtained:
[1] = target: Lysosomal acid glucosylceramidase (Homo sapiens) (UniProt P04062); experiment: Glucocerebrosidase-p2 (AID 348; in the data active means potency below about 10 µM; further: potency means the concentration at half of the fitted maximal effect); conditions: purified GBA, blue fluorogenic substrate, 40 min
Method in brief: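 Normal human glucocerebrosidase (0.2 nM) with blue fluorogenic substrate (80 uM final) in citrate/phosphate pH 5.9 with 10mM sodium taurocholate, 0.01% tween-20; 40 min RT, NaOH/glycine stop; fluorescence Ex 365/Em 440; AC50 from a titration from 0.6 nM upwards.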

[2] = Stat Signaling Pathway (AID 446; active means well fitted curve in either direction with a large enough effect, not every such curve was filed as active;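 further: ME-180 cervical cancer cells given 40 pM IL-6 alongside compound; SIE-controlled beta-lactamase reporter measured as 460/530 nm FRET emission ratio; on the % scale 0 is the no-effect control and ±100 the full control effect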); conditions: ME-180 (cervical carcinoma) SIE beta-lactamase reporter, IL-6 stimulated, 5 h; at 7.69 µM (top of the series) unless noted
Method in brief: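 Emission at 460 and 530 nm (excitation 405 nm) reports SIE-controlled beta-lactamase in ME-180 cells. Cells received compound with 40 pM IL-6 for 5 hrs at 37 C; data scaled between 300 pM IL-6 and 125 nM JAK-inhibitor controls.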

[3] = target: Glucocorticoid receptor (Homo sapiens) (UniProt P04150); experiment: GR-GFP Redistribution (AID 450;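 active means compounds whose dose series gives a full or clear partial fitted curve of increased nuclear translocation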; further: potency means the concentration at half of the fitted maximal effect); conditions: U2OS GR-GFP nuclear translocation, laser cytometry, 2 h
[4] = target: Glucocorticoid receptor (Homo sapiens) (UniProt P04150); experiment: GR-EFC Redistribution (AID 451; calls by dose curve; further: potency means the concentration at half of the fitted maximal effect); conditions: CHO-K1 GR-EFC translocation, beta-gal luminescence, 2 h
Method in brief: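 Translocation of GR-ED fusion to nuclear EA restores b-gal, read by luminescence after 1 h room-temperature detection. Engineered CHO-K1 biosensor cells, 1,000/well, exposed 2 h at 37 C to titrations up to 46 uM final.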

[5] = target: Mitogen-activated protein kinase 10 (Mus musculus) (UniProt Q61831); experiment: JNK3 AlphaScreen Assay (AID 530; active means well fitted curve in either direction with a large enough effect, not every such curve was filed as active;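 further: kinase came from lysate of stimulated human HepG2 cells; signal reports phosphorylation of biotinylated GST-cJun 1-79 at Ser73 with 10 µM ATP; on the % scale 0 is the no-effect control and ±100 the full control effect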); conditions: JNK3 lysate, c-Jun phosphorylation; series mostly up to 11.4 µM
Method in brief: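 qHTS titrations with 15 min compound pre-incubation before adding ATP (10 uM final). Read-out: AlphaScreen of Ser73-phosphorylated biotin-GST-cJun using HepG2 lysate JNK3 activated by IL-1β and TNFα.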

[6] = target: 3',5'-cyclic-AMP phosphodiesterase 4B (Homo sapiens) (UniProt Q07343); experiment: qHTS Assay for Inhibitors of PDE-IV (AID 607; active means well fitted activation curve with a large enough effect in the main read-out, with a control signal flat, not every such curve was filed as active; further: % of control where 0% means no effect); conditions: HEK293 ACTOne CNG channel cells, membrane potential fluorescence; series mostly up to 22.9 µM
Method in brief: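 The readout is membrane depolarisation from a cAMP-sensing CNG channel, detected with a potential dye at ex 535/em 590. Cells were HEK293-derived (endogenous PDE-IV) at 1000 cells/well, titrated up to 22.9 uM final.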

[7] = target: ATP-dependent 6-phosphofructokinase (Trypanosoma brucei brucei) (UniProt O15648); experiment: qHTS Assay to Find Inhibitors of T. brucei phosphofructokinase: hit validation (AID 492961);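 further: luminescence reports ADP formed as PFK phosphorylates fructose-6-phosphate with ATP; on the % scale 0 is the no-effect control and ±100 the full control effect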; conditions: T. brucei PFK, ADP-Glo luminescence; series mostly up to 51.4 µM
Method in brief: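 ADP-Glo luminescence read-out of ADP formed by 1.25 nM PFK from 0.1 mM ATP and 0.5 mM F6P (TEA pH 8.0, 45 min, RT). Compounds titrated; activity normalized to no-enzyme and full-enzyme controls.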

[8] = target: Ubiquitin carboxyl-terminal hydrolase 1 (Homo sapiens) (UniProt O94782); experiment: Inhibitors of USP1/UAF1: Pilot qHTS (AID 504865); conditions: purified USP1/UAF1, Ub-rhodamine cleavage fluorescence; series mostly up to 114 µM;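 further: rhodamine fluorescence freed from ubiquitin-rhodamine substrate followed over time; top concentration of the series differs between compounds; on the % scale 0 is the no-effect control and ±100 the full control effect; nearly all actives have a fitted effect of over 35% in size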
Method in brief: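 USP1/UAF1 complex (1nM) preincubated with compound 15 min at room temperature, then Ub-Rho substrate (150nM final) added. Fluorescence read kinetically at 480/540 nm, 6 reads every 60 seconds. Buffer: 50mM HEPES pH 7.8, 0.5mM EDTA, 0.1 mg/ml BSA, 1mM TCEP, 0.01% Tween-20.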

[9] = S16 Schwann cell viability assay (CellTiter-Glo assay) (AID 624031); conditions: S16 rat Schwann cells viability, 24 h; series mostly up to 57.5 µM; further: potency means the concentration at half of the fitted maximal effect; nearly all actives have a fitted effect of over 70% in size
Method in brief: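 Counter-screen for cytotoxicity: parental S16 rat Schwann cells lacking the PMP22 reporters, treated 24 h with compound, viability from cellular ATP by CellTiter-Glo luminescence, normalized to DMSO (0%) and no-cell wells.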

[10] = S16 Schwann cell PMP22 intronic element firefly luciferase assay (AID 624032); conditions: S16 rat Schwann cells, PMP22 element FLuc, 24 h; series mostly up to 57.5 µM; further: potency means the concentration at half of the fitted maximal effect; nearly all actives have a fitted effect of over 30% in size
Method in brief: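 Luciferase reporter of PMP22 intronic-element expression in stably transfected S16 rat Schwann cells, read by ONE-Glo luminescence after 24 h compound exposure at 37 C. Activity scaled between DMSO (0%) and positive-control PTC124; concentration-effect curves quality-classified.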

[11] = qHTS profiling for inhibitors of Plasmodium falciparum proliferation (AID 504749); further: nearly all actives have a fitted effect of over 60% in size; further: potency means the concentration at half of the fitted maximal effect;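 on activity, negative = inhibition: 0% = DMSO vehicle and full inhibition = artemisinin control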; conditions: P. falciparum in erythrocytes, SYBR Green DNA, 72 h; at 28.7 µM (top of the series); parasite line A
Method in brief: (§1)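 SYBR Green fluorescence of parasite DNA, read after lysis and overnight dark incubation, measured growth over 72 h in erythrocyte culture at 0.3% parasitemia and 2.5% hematocrit. Data normalised to DMSO and 0.29 uM artemisinin, with plate-drift correction.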

[12] = tested on: 3D7; experiment: as above; conditions: P. falciparum in erythrocytes, SYBR Green DNA, 72 h; series mostly up to 28.7 µM
Method in brief: as §1

[13] = tested on: 7G8; experiment: as above; conditions: P. falciparum in erythrocytes, SYBR Green DNA, 72 h; series mostly up to 28.7 µM
Method in brief: as §1

[14] = tested on: AA1029; experiment: as above; conditions: P. falciparum in erythrocytes, SYBR Green DNA, 72 h; series mostly up to 28.7 µM
Method in brief: as §1

[15] = tested on: AS120; experiment: as above; conditions: P. falciparum in erythrocytes, SYBR Green DNA, 72 h; series mostly up to 28.7 µM
Method in brief: as §1

[16] = tested on: ATS189; experiment: as above; conditions: P. falciparum in erythrocytes, SYBR Green DNA, 72 h; series mostly up to 28.7 µM
Method in brief: as §1

[17] = tested on: ATS95; experiment: as above; conditions: P. falciparum in erythrocytes, SYBR Green DNA, 72 h; series mostly up to 28.7 µM
Method in brief: as §1

[18] = tested on: C2A; experiment: as above; conditions: P. falciparum in erythrocytes, SYBR Green DNA, 72 h; series mostly up to 28.7 µM
Method in brief: as §1

[19] = tested on: CP185; experiment: as above; conditions: P. falciparum in erythrocytes, SYBR Green DNA, 72 h; series mostly up to 28.7 µM
Method in brief: as §1

[20] = tested on: CP191; experiment: as above; conditions: P. falciparum in erythrocytes, SYBR Green DNA, 72 h; series mostly up to 28.7 µM
Method in brief: as §1

[21] = tested on: CP192; experiment: as above; conditions: P. falciparum in erythrocytes, SYBR Green DNA, 72 h; series mostly up to 28.7 µM
Method in brief: as §1

[22] = tested on: CP194; experiment: as above; conditions: P. falciparum in erythrocytes, SYBR Green DNA, 72 h; series mostly up to 28.7 µM
Method in brief: as §1

[23] = tested on: CP201; experiment: as above; conditions: P. falciparum in erythrocytes, SYBR Green DNA, 72 h; series mostly up to 28.7 µM
Method in brief: as §1

[24] = tested on: CP203; experiment: as above; conditions: P. falciparum in erythrocytes, SYBR Green DNA, 72 h; series mostly up to 28.7 µM
Method in brief: as §1

[25] = tested on: CP211; experiment: as above; conditions: P. falciparum in erythrocytes, SYBR Green DNA, 72 h; series mostly up to 28.7 µM
Method in brief: as §1

[26] = tested on: CP215; experiment: as above; conditions: P. falciparum in erythrocytes, SYBR Green DNA, 72 h; series mostly up to 28.7 µM
Method in brief: as §1

[27] = tested on: CP217; experiment: as above; conditions: P. falciparum in erythrocytes, SYBR Green DNA, 72 h; series mostly up to 28.7 µM
Method in brief: as §1

[28] = tested on: CP237; experiment: as above; conditions: P. falciparum in erythrocytes, SYBR Green DNA, 72 h; series mostly up to 28.7 µM
Method in brief: as §1

Chain of Glucocorticoid receptor (Homo sapiens) (P04150 whole entry, looked up, the tested form may be a part): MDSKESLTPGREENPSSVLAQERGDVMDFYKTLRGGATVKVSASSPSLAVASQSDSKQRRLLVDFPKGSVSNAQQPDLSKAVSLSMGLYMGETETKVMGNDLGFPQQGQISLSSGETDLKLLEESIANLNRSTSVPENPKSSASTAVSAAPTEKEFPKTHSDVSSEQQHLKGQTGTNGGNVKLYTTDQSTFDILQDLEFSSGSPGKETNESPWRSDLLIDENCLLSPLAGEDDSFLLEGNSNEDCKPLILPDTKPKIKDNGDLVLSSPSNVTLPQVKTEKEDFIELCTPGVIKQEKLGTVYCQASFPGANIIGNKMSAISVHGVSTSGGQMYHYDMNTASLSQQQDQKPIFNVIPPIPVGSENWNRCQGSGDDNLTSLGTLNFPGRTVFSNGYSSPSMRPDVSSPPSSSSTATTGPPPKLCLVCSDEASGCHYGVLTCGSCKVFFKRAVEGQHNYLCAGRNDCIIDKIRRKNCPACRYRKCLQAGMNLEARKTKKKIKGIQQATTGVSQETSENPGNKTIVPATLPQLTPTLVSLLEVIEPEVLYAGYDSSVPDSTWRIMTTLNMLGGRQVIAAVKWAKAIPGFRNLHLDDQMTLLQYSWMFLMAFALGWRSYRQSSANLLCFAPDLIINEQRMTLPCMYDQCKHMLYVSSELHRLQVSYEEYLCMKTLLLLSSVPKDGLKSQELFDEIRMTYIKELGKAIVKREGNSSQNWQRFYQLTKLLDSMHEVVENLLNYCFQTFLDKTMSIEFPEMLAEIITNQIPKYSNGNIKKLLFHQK
Chain of Lysosomal acid glucosylceramidase (Homo sapiens) (P04062 whole entry, looked up): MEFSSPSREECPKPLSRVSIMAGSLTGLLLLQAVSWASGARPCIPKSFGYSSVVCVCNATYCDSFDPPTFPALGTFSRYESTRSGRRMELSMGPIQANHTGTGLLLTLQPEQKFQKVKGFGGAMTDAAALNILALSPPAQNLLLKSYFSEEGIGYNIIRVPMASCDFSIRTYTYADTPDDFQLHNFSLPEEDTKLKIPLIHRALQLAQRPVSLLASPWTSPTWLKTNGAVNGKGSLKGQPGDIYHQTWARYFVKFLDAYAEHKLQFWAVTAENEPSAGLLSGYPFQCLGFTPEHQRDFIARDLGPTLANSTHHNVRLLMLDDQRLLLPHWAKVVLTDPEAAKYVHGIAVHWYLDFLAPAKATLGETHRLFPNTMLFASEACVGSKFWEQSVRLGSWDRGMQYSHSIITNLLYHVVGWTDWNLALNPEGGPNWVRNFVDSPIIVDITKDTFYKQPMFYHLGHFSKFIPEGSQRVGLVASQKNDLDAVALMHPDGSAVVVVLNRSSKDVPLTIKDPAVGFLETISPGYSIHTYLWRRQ
Chain of Ubiquitin carboxyl-terminal hydrolase 1 (Homo sapiens) (O94782 whole entry, looked up): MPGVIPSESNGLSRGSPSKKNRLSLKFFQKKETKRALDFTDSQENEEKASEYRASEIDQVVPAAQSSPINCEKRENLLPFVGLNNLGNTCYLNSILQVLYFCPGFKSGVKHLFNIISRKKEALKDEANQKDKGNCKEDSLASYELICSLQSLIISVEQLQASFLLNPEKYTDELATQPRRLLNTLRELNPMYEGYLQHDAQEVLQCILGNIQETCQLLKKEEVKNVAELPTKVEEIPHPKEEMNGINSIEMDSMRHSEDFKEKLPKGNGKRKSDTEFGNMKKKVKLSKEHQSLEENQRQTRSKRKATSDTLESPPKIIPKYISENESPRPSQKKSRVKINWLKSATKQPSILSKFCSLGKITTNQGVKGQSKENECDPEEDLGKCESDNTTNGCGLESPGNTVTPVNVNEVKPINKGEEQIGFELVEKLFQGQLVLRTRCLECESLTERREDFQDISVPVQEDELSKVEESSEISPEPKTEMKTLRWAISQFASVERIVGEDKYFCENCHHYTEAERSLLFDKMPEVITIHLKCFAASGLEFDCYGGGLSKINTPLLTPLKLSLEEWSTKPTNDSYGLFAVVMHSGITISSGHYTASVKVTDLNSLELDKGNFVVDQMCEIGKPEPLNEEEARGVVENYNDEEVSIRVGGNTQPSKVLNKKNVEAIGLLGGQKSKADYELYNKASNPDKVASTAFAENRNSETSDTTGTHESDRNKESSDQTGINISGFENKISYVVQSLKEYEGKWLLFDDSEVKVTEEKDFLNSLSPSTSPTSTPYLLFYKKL
Chain of ATP-dependent 6-phosphofructokinase (Trypanosoma brucei brucei) (O15648 whole entry, looked up): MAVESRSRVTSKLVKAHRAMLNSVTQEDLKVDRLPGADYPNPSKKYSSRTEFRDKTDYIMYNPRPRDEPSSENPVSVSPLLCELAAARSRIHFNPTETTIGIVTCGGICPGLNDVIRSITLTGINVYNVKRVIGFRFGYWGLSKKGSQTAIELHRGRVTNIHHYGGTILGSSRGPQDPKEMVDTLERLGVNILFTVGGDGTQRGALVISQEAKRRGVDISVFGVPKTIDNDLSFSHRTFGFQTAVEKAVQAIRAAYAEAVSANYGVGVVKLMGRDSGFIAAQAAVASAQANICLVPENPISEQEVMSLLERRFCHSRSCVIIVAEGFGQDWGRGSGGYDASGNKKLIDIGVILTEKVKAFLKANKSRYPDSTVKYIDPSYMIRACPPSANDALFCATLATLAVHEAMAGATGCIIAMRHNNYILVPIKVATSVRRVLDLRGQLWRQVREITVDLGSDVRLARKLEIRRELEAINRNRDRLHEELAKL
Chain of 3',5'-cyclic-AMP phosphodiesterase 4B (Homo sapiens) (Q07343 whole entry, looked up): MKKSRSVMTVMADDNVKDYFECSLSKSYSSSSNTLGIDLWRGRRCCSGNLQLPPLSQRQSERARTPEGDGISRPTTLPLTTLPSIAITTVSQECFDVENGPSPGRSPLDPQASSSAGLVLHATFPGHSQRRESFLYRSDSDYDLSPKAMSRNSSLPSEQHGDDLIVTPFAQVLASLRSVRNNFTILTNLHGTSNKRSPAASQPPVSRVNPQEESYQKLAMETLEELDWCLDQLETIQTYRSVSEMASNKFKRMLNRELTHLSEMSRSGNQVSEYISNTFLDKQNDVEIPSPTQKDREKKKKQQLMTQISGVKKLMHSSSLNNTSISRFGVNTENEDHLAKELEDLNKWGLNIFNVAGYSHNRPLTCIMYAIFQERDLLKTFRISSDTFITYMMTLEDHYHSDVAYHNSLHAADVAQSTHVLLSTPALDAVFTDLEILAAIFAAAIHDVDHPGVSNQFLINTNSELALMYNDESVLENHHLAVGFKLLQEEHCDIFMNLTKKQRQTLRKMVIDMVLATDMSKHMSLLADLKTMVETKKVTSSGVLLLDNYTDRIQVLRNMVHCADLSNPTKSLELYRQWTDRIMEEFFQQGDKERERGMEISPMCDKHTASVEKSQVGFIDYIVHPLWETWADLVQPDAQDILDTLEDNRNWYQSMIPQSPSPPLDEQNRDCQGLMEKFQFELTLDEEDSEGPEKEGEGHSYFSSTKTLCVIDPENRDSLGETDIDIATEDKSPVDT

OC[C@H](S)CS
inactive: Potency [1] > 11.4 µM | activity, negative = inhibition [2] 5.31% | Potency [3] > 46 µM | Potency [4] > 9.22 µM | Potency [5] | Potency [6] | outcome [7] | Potency [8] | activity, negative = inhibition [11] -3.06% | Potency [15] | Potency [16] | Potency [18] | Potency [19] | Potency [20] | Potency [21] | Potency [22] | Potency [23] | Potency [24] | Potency [25] | Potency [26] | Potency [27]
active: Potency [9] 36.1 µM | Potency [10] 7.21 µM | Potency [12] 3.16 µM | Potency [13] 0.891 µM | Potency [14] 10 µM | Potency [17] 12.6 µM | Potency [28] 2.24 µM
